These results are taken from PubChem BioAssay (Tox21).

Values joined by “and” are separate entries in the source; they are usually repeats but may differ in a detail not shown here. Equal entries are not always repeated. Inconclusive results are not listed. Active and inactive are the calls of the source. Unless noted, calls follow the shape of the dose curve; as a rule, active = well fitted curve in the direction sought with a large enough effect in the repeat runs; inconclusive = weak or mixed curves; inactive = no such curve, though single readings can be large; an effect the other way counts as inactive or inconclusive.

A short description of experiment [1]: qHTS assay for small molecule agonists of the p53 signaling pathway (AID 651631; calls by dose curve; also: nearly all actives have a fitted effect of over 15% in size; also: potency is read from the fitted curve at half-maximal effect). An outline of the steps:
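Fluorescence intensity from cleaved LiveBLAzer B/G substrate (2 h, room temperature) served as the signal. Beforehand, HCT-116 reporter cells bearing p53 response elements were treated 16 h at 37 °C with DMSO-dissolved compounds.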

Experiment [2] in a line: qHTS assay for small molecules that induce genotoxicity in human embryonic kidney cells expressing luciferase-tagged ATAD5 (AID 651632). Also: nearly all actives have a fitted effect of over 15% in size. An outline of the steps:
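DMSO vehicle served as the control. HEK293T reporter cells, 16 hr at 37C, then 30 min Amplite at room temperature; ATAD5 induction is measured as luciferase activity.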

The nature of experiment [3]: qHTS assay for small molecule agonists of the p53 signaling pathway - cell viability (AID 651633; calls by dose curve;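 also: p53RE-bla HCT reporter cells with a stable beta-lactamase p53 reporter; series mostly up to about 83 µM; nearly all actives have a fitted effect of over 30% in size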). An outline of the steps:
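Viability counter-read: CellTiter-Glo luminescence (30 min, room temperature) in the same p53RE-bla plates. These plates had been exposed to compounds for 16 h at 37 C.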

The nature of experiment [4]: qHTS assay for small molecules that induce genotoxicity in human embryonic kidney cells expressing luciferase-tagged ATAD5 - cell viability (AID 651634; calls by dose curve; also: nearly all actives have a fitted effect of over 25% in size). An outline of the steps: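 Here HEK293T cells with the ATAD5 luciferase reporter are incubated with test compounds for 15.5 hr, and cytotoxicity is then gauged by measuring protease activity in live cells using fluorescence.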

Experiment [5] is described as follows: qHTS assay for small molecule disruptors of the mitochondrial membrane potential - cell viability (AID 720634; calls by dose curve;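 also: human HepG2 liver cancer cells; series mostly up to about 83 µM; nearly all actives have a fitted effect of over 20% in size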). An outline of the steps: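 Viability of HepG2 cells is scored from ATP content by luminescence; cells are exposed to compound for 1 hr at 37 C and 5% CO2, then dosed with m-MPI dye before the CellTiter-Glo reagent.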
A short description of experiment [6]: qHTS assay for small molecule disruptors of the mitochondrial membrane potential (AID 720635). An outline of the steps:
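Mitochondrial membrane potential tracked with Mito-MPS dye, red aggregates (ex 540/em 590 nm) against green monomers (ex 490/em 535 nm). Compound treatment 1 hr at 37C, dye 30 min in HepG2.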

Experiment [7] in a line: qHTS assay to test for compound auto fluorescence at 590 nm (red) in HepG2 cells (AID 720674). An outline of the steps: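 We screened compounds on adherent HepG2 cells, incubating them for an hour at 37 C in 5% CO2 before reading emission at 590 nm under 540 nm excitation; values reflect equivalence to Rose Bengal sodium fluorescence.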
Experiment [8] can be described thus: qHTS assay to test for compound auto fluorescence at 535 nm (green) in HepG2 cells (AID 720675).
Experiment [9] in a line: qHTS assay to test for compound auto fluorescence at 460 nm (blue) in HEK293 cells (AID 720678). An outline of the steps: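 HEK293 cells (2,000/well, medium with 10% dialyzed FBS) attached 4-5 hr, then exposed to compound overnight at 37C, 5% CO2. Blue fluorescence read at 405/460 nm, with triamterene as reference fluorophore.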
Experiment [10] is described as follows: qHTS assay to test for compound auto fluorescence at 590 nm (red) in HEK293 cells (AID 720679). An outline of the steps: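 HEK293 cells (2,000/well, 10% dialyzed FBS) attached 4-5 hr, then dosed with compound or DMSO and incubated overnight at 37C, 5% CO2. Red fluorescence read at 540/590 nm, Rose Bengal sodium as reference fluorophore.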
The nature of experiment [11]: qHTS assay to test for compound auto fluorescence at 535 nm (green) in HEK293 cells (AID 720680).
A short description of experiment [12]: qHTS assay to test for compound auto fluorescence at 460 nm (blue) in HEK293 cell free culture (AID 720681). An outline of the steps:
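Blue fluorescence (Ex 405/Em 460 nm, triamterene-equivalent) was read immediately after pin transfer of compound or DMSO into medium (DMEM, 10% FBS) without cells.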

Experiment [13] is described as follows: qHTS assay to test for compound auto fluorescence at 535 nm (green) in HEK293 cell free culture (AID 720682). An outline of the steps:
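Intrinsic compound fluorescence is measured in culture medium containing 10% FBS, with excitation at 485 nm and detection at 535 nm, referenced to fluorescein.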

A short description of experiment [14]: qHTS assay to test for compound auto fluorescence at 590 nm (red) in HEK293 cell free culture (AID 720683). An outline of the steps:
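Red-channel autofluorescence of compounds in culture medium (DMEM, 10% FBS), no cells, measured at 540/590 nm. Rose Bengal sodium is the reference fluorophore for equivalence.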

A short description of experiment [15]: qHTS assay to test for compound auto fluorescence at 590 nm (red) in HepG2 cell free culture (AID 720684). An outline of the steps:
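No cells present: MEM + 10% FBS only. Compound pinned in, red label read (540/590 nm). Activity = fluorescence equivalent to Rose Bengal sodium.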

A short description of experiment [16]: qHTS assay to test for compound auto fluorescence at 460 nm (blue) in HepG2 cell free culture (AID 720685). An outline of the steps:
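Cell-free plates of MEM plus 10% FBS received 23 nL compound or DMSO vehicle; blue-channel (405/460 nm) intensity scored against triamterene as reference fluorophore.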

Experiment [17] in a line: qHTS assay to test for compound auto fluorescence at 535 nm (green) in HepG2 cell free culture (AID 720686).
A short description of experiment [18]: qHTS assay to test for compound auto fluorescence at 460 nm (blue) in HepG2 cells (AID 720687). An outline of the steps:
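Blue-channel autofluorescence (Ex/Em 405/460 nm, triamterene-equivalent) was measured after 1 hr compound exposure at 37 C, 5% CO2. Cells were HepG2, plated overnight at 37 C in MEM plus 10% FBS.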

Experiment [19] has as its target Glucocorticoid receptor (Homo sapiens) (UniProt P04150). In words: qHTS assay to identify small molecule agonists of the glucocorticoid receptor (GR) signaling pathway (AID 720691; active = well fitted activation curve with a large enough effect in the signal ratio in the repeat runs, not every such curve was filed as active; the % refers to the signal ratio). An outline of the steps:
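Compounds in DMSO, alongside positive controls, were added to GR-bla HeLa reporter cells and incubated 18 h at 37 C; GRE-driven beta-lactamase was detected by fluorescence after 2 h with FRET substrate at room temperature.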

Experiment [20] shares this target. The experiment can be described thus: qHTS assay to identify small molecule antagonists of the glucocorticoid receptor (GR) signaling pathway (AID 720692; active = well fitted inhibition curve with a large enough effect in the signal ratio in the repeat runs, not every such curve was filed as active; the % refers to the signal ratio). An outline of the steps:
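In a 1536-well cell format, compounds were added 4 h after seeding GR-bla HeLa cells, together with dexamethasone at 5 nM final; reporter activity was measured by FRET-substrate fluorescence following 18 h at 37 C.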

Chain of Glucocorticoid receptor (Homo sapiens) (P04150 whole entry, looked up): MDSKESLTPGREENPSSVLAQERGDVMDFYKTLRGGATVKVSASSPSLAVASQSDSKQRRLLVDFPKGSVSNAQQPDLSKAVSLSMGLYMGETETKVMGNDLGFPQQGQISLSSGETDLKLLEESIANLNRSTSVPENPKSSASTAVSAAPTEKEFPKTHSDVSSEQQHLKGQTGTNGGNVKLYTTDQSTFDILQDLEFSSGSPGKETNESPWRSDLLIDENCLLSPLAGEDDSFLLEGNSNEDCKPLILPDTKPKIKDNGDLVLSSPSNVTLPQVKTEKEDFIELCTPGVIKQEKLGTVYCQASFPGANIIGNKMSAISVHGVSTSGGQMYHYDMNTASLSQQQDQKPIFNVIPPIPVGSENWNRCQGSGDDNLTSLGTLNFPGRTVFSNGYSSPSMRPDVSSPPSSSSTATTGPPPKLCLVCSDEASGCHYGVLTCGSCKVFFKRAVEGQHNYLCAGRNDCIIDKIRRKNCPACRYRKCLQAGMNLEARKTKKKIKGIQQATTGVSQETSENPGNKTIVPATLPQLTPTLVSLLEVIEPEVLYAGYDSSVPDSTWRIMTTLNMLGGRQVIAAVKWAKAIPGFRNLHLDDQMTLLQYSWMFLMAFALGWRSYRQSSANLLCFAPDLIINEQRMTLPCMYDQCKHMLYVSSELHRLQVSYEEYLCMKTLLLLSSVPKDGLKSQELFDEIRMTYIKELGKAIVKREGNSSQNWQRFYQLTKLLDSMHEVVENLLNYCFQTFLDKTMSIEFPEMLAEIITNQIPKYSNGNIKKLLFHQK

In the case of `Cc1cccc(C)c1NC(=O)CN1CCCC1=O`, the Potency entry in experiment [1], in experiment [2], in [3], in [4], in experiment [5] and in experiment [6] was “inactive” in each case. Moreover, the Potency result in [20] was “inactive”. Besides, the outcome in experiment [7], in experiment [8], in experiment [9], in experiment [10], in experiment [11] and in [12] was inactive. Moreover, the call in [13], in [14], in experiment [15], in [16], in experiment [17] and in [18] was inactive. For the same compound, the call in experiment [19] was inactive.

Take `CNC(=O)O/N=C/C(C)(C)S(C)(=O)=O`: the Potency result in experiment [1], in experiment [2], in experiment [3], in [4], in experiment [5] and in experiment [6] was “inactive” each time. Besides, in [20], the Potency result is “inactive”. Further, the result in experiment [7], in experiment [8], in [9], in [10], in [11] and in experiment [12] was inactive. The outcome in experiment [13], in [14], in [15], in experiment [16], in [17] and in experiment [18] was inactive. The compound was classed as inactive in [19].

`Cc1cc(Cl)ccc1OC(C)C(=O)O` (configuration not stated): the Potency entry in [1], in [2], in [3], in [4], in experiment [5] and in experiment [6] was “inactive” throughout. The compound was classed as inactive in experiment [7], in experiment [8], in experiment [9], in experiment [10], in experiment [11] and in [12]. Moreover, the call in experiment [13], in experiment [14], in [15], in experiment [16], in experiment [17] and in experiment [18] was inactive.

As for `Nc1cccc(Cl)c1`, the Potency entry in experiment [1], in experiment [2], in [3], in experiment [4], in experiment [5] and in experiment [6] was “inactive” each time. Further, the outcome in [7], in [8], in experiment [9], in experiment [10], in experiment [11] and in experiment [12] was inactive. In addition, the call in experiment [13], in experiment [14], in [15], in experiment [16], in experiment [17] and in [18] was inactive.

In the case of `N#CN=C(N)N`, the Potency result in [1], in experiment [2], in experiment [3], in experiment [4], in [5] and in experiment [6] was “inactive” each time. For the same compound, the compound was classed as inactive in [7], in experiment [8], in experiment [9], in [10], in experiment [11] and in experiment [12]. Moreover, the outcome in experiment [13], in [14], in [15], in [16], in experiment [17] and in experiment [18] was inactive.

`O=C(O)CCCc1ccc(N(CCCl)CCCl)cc1`: in [1], the Potency was 23.7 µM (active) and 61.4 µM (active) and 34.4 µM (active). Besides, the Potency result in [2], in experiment [3], in experiment [4], in experiment [5] and in [6] was “inactive” throughout. In addition, the call in experiment [7], in [8], in experiment [9], in experiment [10], in experiment [11] and in experiment [12] was inactive. The result in experiment [13], in experiment [14], in experiment [15], in [16], in experiment [17] and in experiment [18] was inactive.

As for `ClCCOCCCl`, the Potency result in experiment [1], in experiment [2], in [3], in experiment [4], in experiment [5] and in experiment [6] was “inactive” in each case. The Potency entry in [20] is “inactive”. Further, the compound was called inactive in [7], in experiment [8], in experiment [9], in experiment [10], in [11] and in experiment [12]. Moreover, the outcome in experiment [13], in [14], in experiment [15], in [16], in experiment [17] and in experiment [18] was inactive. Besides, the outcome in [19] was inactive.

On to `CC(=O)C1CCOC1=O` (configuration not stated), for which the Potency result in experiment [1], in experiment [2], in experiment [3], in experiment [4], in experiment [5] and in experiment [6] was “inactive” throughout. The Potency result in [20] was “inactive”. Also, the result in [7], in experiment [8], in experiment [9], in experiment [10], in experiment [11] and in experiment [12] was inactive. The compound was called inactive in [13], in [14], in experiment [15], in experiment [16], in experiment [17] and in experiment [18]. Moreover, the outcome in experiment [19] was inactive.
